The values that follow come from PubChem BioAssay (NCATS).

“And” between values parts separate entries of the source, which are not always exact repeats. Identical values can stand only once. A number with no mark means an inactive call. Results filed as inconclusive are left out. The source made the active and inactive calls. Unless noted, calls come from the whole dose curve; as a rule, active = well fitted curve in the direction sought with a large enough effect; inconclusive = small, poorly fitted or top-dose-only effect, or another doubt; inactive = no such curve, though single readings can be large; an effect the other way counts as inactive or inconclusive.

A short description of assay [1]: Cellular Toxicity (caspase-3) HepG2 (AID 654).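 Note: cells exposed to compound for 16 hours before reading; 0% = DMSO alone and 100% = caspase signal from 100 µM tamoxifen.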 In a few lines: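 qHTS, HepG2, 1500 cells/well, complete medium; cpd 16 h 37 °C; Caspase-Glo 3/7, 20 min RT; lum. Norm: DMSO vs 100 uM tamoxifen; AC50 Hill fit.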
Assay [2] in a line: Cellular Toxicity (caspase-3) BJ (AID 658).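 Note: cells exposed to compound for 16 hours; 0% = DMSO basal and 100% = 10 µM staurosporine.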 The gist of the method:
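Readout: Caspase-Glo 3/7 luminescence increase in BJ cells after 16 hr treatment at 37 °C. Staurosporine and tamoxifen served as positive controls; AC50 values came from Hill modelling of data normalized to DMSO and 10 uM staurosporine.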

A short description of assay [3]: Cellular Toxicity (caspase-3) MRC-5 (AID 659).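 Note: 0% = DMSO basal and 100% = 10 µM staurosporine.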 In a few lines:
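Concentration-dependent caspase 3/7 activation is measured in human normal lung fibroblasts (MRC-5) following 16-hour treatment. AC50 values come from standard Hill-equation modeling of luminescence normalized to DMSO and 10 uM staurosporine.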

The nature of assay [4]: Cellular Toxicity (caspase-3) Hek293 (AID 664).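 Note: cells exposed to compound for 16 h at 37 °C before readout.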 The settings on record: HEK293 caspase-3 activation, DMSO = 0%, 100 µM tamoxifen = 100%; at 92.2 µM (top of the series). The gist of the method:
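Activation of caspase-3/7 is measured as increased luminescence from cleaved peptide-aminoluciferin substrate in HEK293 cells treated 16 hours at 37 °C. AC50 values come from Hill-equation fits of concentration-response data.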

A short description of assay [5]: Cellular Toxicity (caspase-3) N2a (AID 665).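 Note: compound exposure lasted 16 h at 37 °C before readout.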 In a few lines:
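Plated mouse neuroblastoma N2a cells received titrated compounds for 16 h in complete medium. Caspase activity was then detected with a peptide-aminoluciferin luminescent reagent.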

Assay [6] can be described thus: Cellular Toxicity (caspase-3) NIH 3T3 (AID 666).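 Note: caspase signal read after 16 h compound exposure; 0% = DMSO basal and 100% = 100 µM tamoxifen stimulation.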 The gist of the method:
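Concentration-response qHTS in NIH 3T3 mouse fibroblasts scores caspase-3/7 activation as rising luminescence after 16 hr compound exposure. Signals are scaled between DMSO-only and 100 uM tamoxifen.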

Assay [7] can be described thus: Cell Viability - LYMP2-001 (AID 921). Note: nearly all actives have a fitted effect of over 70% in size. Note: potency is the fitted concentration of half-maximal effect. The gist of the method: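 Cellular ATP loss read by luciferase luminescence after 24 h compound exposure at 37 C in complete medium. LYMP2-001 lymphoblastoid cells, 2500/well; qHTS concentration-response data fitted with Hill equation for AC50.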
Assay [8] can be described thus: MultiTox-Fluor Cytotoxicity Assay - LYMP1-001 - Dead Cells (AID 946). In a few lines: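 Seed 2500 LYMP1-001 cells/well, incubate 5 hr at 37 C; add compound, 16 hr at 37 C; add MultiTox-Fluor reagent, 60 min RT; read dead-cell fluorescence Ex/Em=485/520. Normalize to DMSO and 15 uM tetraoctylammonium bromide.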
The nature of assay [9]: MultiTox-Fluor Cytotoxicity Assay - LYMP1-002 - Live Cells (AID 955).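 Note: cells exposed to compound for 16 hours; % is set by controls: 0 for no effect and ±100 for the full control effect.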 The gist of the method: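 Cytotoxicity in the human lymphoblastoid line LYMP1-002 is measured as loss of live-cell protease activity after 16 h treatment in complete culture medium. AC50 is derived from Hill-equation fits of qHTS concentration-response data.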
The nature of assay [10]: MultiTox-Fluor Cytotoxicity Assay - LYMP1-003 - Dead Cells (AID 961). Note: nearly all actives have a fitted effect of over 70% in size. In a few lines: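 LYMP1-003 lymphoblastoid, 2500 cells/well, 5 hr settle then 16 hr cpd at 37 C; MultiTox-Fluor reagent 60 min RT; Ex/Em 485/520 dead-cell signal; norm. DMSO = 0%, 15 uM tetraoctylammonium bromide = 100%; Hill AC50.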
Assay [11] can be described thus: MultiTox-Fluor Cytotoxicity Assay - LYMP1-003 - Live Cells (AID 962).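 Note: cells exposed to compound for 16 hours at 37 °C; 0% = DMSO only and full loss = 92 µM tetraoctylammonium bromide; cytotoxic hits lower the live-cell protease signal.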 The gist of the method:
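Cells plated at 2500 per well and incubated 5 hr; compounds added and incubated 16 hr at 37 C; MultiTox-Fluor reagent added for 60 min at room temperature; fluorescence of liberated AFC measured at 405/510 nm.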

Assay [12] in a line: Cell Viability - LYMP2-021 (AID 974).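 Note: compound exposure lasts 24 hours at 37 °C; nearly all actives have a fitted effect of over 55% in size.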 Note: potency is the fitted concentration of half-maximal effect. The gist of the method:
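Concentration-response cytotoxicity in a human lymphoblastoid line: 24 hr treatment at 37 C in complete culture medium, tetraoctylammonium bromide as positive control, luminescent ATP quantitation as viability measure.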

Assay [13] can be described thus: Cell Viability - LYMP2-025 (AID 976). Note: potency is the fitted concentration of half-maximal effect. The gist of the method: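 In qHTS format, LYMP2-025 lymphoblastoid cells in complete culture medium received compound for 24 hr; ATP-based CellTiter-Glo signal gave viability, with AC50 derived by Hill equation.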
Assay [14] is described as follows: Cell Viability - LYMP2-006 (AID 978). Note: nearly all actives have a fitted effect of over 60% in size. Note: potency is the fitted concentration of half-maximal effect. In a few lines: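 Potency values are Hill-fit AC50s for decreases in intracellular ATP (CellTiter-Glo luminescence). LYMP2-006 lymphoblastoid cells, 2500 per well, were exposed to compound in complete culture medium for 24 hr at 37 C.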
Assay [15] is described as follows: Cell Viability - LYMP1-002 - Assay at 24 hr (AID 993). Note: % is set by controls: 0 for no effect and ±100 for the full control effect. In a few lines: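 qHTS, LYMP1-002 lymphoblastoid, 24 h cpd, 37 C, CellTiter-Glo ATP luminescence; AC50 via Hill eq.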
Assay [16] in a line: Cell Viability - LYMP1-002 - Assay at 40 hr (AID 994).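 Note: 0% = DMSO only and full inhibition = 92 µM tetraoctylammonium bromide; nearly all actives have a fitted effect of over 60% in size.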 In a few lines:
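Viability in the human lymphoblastoid line was measured as intracellular ATP via CellTiter-Glo after 40 hr compound exposure. Tetraoctylammonium bromide served as positive control.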

A short description of assay [17]: qHTS Assay for Identification of Small Molecule Inducers of Hypoxia Response (AID 2120; active = well fitted curve in the direction sought with a large enough effect in the signal ratio, with a control signal flat, not every such curve was filed as active; the % refers to the signal ratio; note: potency is the fitted concentration of half-maximal effect; for activation: 0% is about no effect). The gist of the method:
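Induction of beta-lactamase reporter activity was measured in CellSensor HRE-bla ME-180 cells after 17 h compound treatment at 37 degrees C, using CCF4 substrate and the 460nm/530nm emission ratio to derive AC50 values.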
On the technique in general: In qHTS, concentration-response curves come from the screen itself.

Assay [18] addresses Peroxisome proliferator-activated receptor alpha (Homo sapiens) (UniProt Q07869). Briefly: qHTS assay for small molecule agonists of the peroxisome proliferator-activated receptor alpha (PPARalpha) signaling pathway (AID 651778). Note: % of control where 0% means no effect. As to conditions: PathHunter PPARalpha complementation, chemiluminescence, 6 h; hits give high values. The gist of the method:
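Chemiluminescence from complemented enzyme reported PPARalpha activation in cells after 6 hr of compound treatment at 37 C. The detection reagent was incubated for 60 min at room temperature, and compounds were scored as agonists.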

Assay [19] in a line: qHTS assay for cell viability of the p53RE-bla HCT-116 cell line (AID 743292). Note: nearly all actives have a fitted effect of over 55% in size. Note: potency is the fitted concentration of half-maximal effect. The gist of the method: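 Intracellular ATP of p53RE-bla HCT-116 cells measured by luciferase luminescence following 16 h compound incubation at 37 C; DMSO-only wells served as vehicle controls.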
Assay [20] can be described thus: Cell Viability - BJ (AID 421; calls by dose curve;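 note: potency is the fitted concentration of half-maximal effect; cells exposed to compound for 40 hours at 37 °C before readout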). The settings on record: BJ fibroblast viability, qHTS. In a few lines:
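Cytotoxicity in human BJ foreskin fibroblasts is scored as loss of cellular ATP after a 40-hour exposure, measured by luciferase luminescence. Controls are DMSO and 100 uM tamoxifen.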

Sequence of Peroxisome proliferator-activated receptor alpha (Homo sapiens) (Q07869 whole entry, looked up): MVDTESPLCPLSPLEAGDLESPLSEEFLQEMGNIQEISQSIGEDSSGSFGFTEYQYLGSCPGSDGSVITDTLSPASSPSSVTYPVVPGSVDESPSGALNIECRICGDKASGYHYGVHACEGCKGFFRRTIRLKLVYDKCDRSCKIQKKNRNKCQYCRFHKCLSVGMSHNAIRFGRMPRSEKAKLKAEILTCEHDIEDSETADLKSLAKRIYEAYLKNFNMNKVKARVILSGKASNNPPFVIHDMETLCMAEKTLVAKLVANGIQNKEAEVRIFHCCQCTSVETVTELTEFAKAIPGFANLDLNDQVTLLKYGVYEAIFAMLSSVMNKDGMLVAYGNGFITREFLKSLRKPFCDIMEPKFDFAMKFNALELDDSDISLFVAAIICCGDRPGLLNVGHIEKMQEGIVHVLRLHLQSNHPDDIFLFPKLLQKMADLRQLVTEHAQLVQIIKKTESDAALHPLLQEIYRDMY

Take `N#C/C=C/C#N`: the result in assay [1], in [2], in assay [3], in [5], in [8] and in assay [9] was inactive. In assay [11], the compound was called inactive. For the same compound, the caspase-3 activation in [4] was -2.32%. Also, the Potency result in [6], in assay [10], in assay [15], in [16], in assay [17] and in assay [19] was “inactive” in each case. Besides, the Potency in assay [7] was 31.6 µM (active); in assay [12] it was 39.8 µM (active); in [13] it was 50.1 µM (active); in [14], 25.1 µM (active). Moreover, the max response in [18] was -6.4%.

On to `Oc1cc(Cl)c(Cl)c(Cl)c1Cl`, for which the compound was classed as inactive in assay [1], in assay [2], in assay [3], in assay [5], in [8] and in [9]. In addition, the compound was called inactive in assay [11]. For the same compound, the caspase-3 activation in assay [4] is 8.07%. In addition, the Potency entry in [6], in [7], in [10], in [13], in assay [14] and in [15] was “inactive” each time. Besides, the Potency entry in assay [16], in assay [17] and in assay [19] was “inactive” throughout. The max response in [18] is 0.278%.

Regarding `c1ccc2c(c1)-c1cccc3c1c-2cc1ccccc13`, in [17], the Potency was 44.7 µM (active).

As for `CN(C)c1ccc(N=Nc2ccccc2)cc1`, the Potency in [20] is greater than 92 µM. Besides, the outcome in [1], in [2], in [3], in assay [5], in [8] and in [9] was inactive. For the same compound, the outcome in assay [11] was inactive. Besides, the caspase-3 activation in assay [4] was -8.79%. Also, the Potency result in [7], in [10], in [12], in assay [13], in [14] and in assay [15] was “inactive” throughout. In addition, the Potency result in [16], in assay [17] and in [19] was “inactive” throughout. Further, the max response in [18] was -12.4%.

For `Oc1cc(Cl)c(Cl)c(Cl)c1`, the compound was called inactive in assay [1], in assay [2], in assay [3], in assay [5], in assay [8] and in [9]. In addition, the compound was called inactive in [11]. For the same compound, the caspase-3 activation in assay [4] was 11.5%. In addition, the Potency result in assay [6], in assay [7], in assay [10], in [15], in assay [16] and in assay [17] was “inactive” in each case. Also, the Potency result in [19] is “inactive”. In assay [18], the max response was -3.78%.

Take `Nc1ccc(-c2ccc(N)c(Cl)c2)cc1Cl`: the outcome in assay [1], in assay [2], in [3], in assay [5], in [8] and in assay [9] was inactive. Moreover, the caspase-3 activation in assay [4] is 4.67%. Moreover, the Potency result in assay [6], in assay [7], in assay [12], in [13], in assay [14] and in assay [15] was “inactive” each time. The Potency entry in [17] and in assay [19] was “inactive” each time. The max response in [18] is -4.73% and -2.04%.

Consider `O=[N+]([O-])c1cccc(CCl)c1`, for which the outcome in assay [1], in assay [2], in [3], in [5], in assay [8] and in assay [9] was inactive. Further, in [11], the compound was classed as inactive. The caspase-3 activation in [4] is -1.48%. The Potency result in assay [10], in assay [13], in assay [14], in [15], in assay [16] and in assay [17] was “inactive” throughout. Further, the Potency result in assay [19] is “inactive”. Moreover, the max response in assay [18] was 0.189%.

Take `Clc1ccc(C(c2ccccc2Cl)C(Cl)(Cl)Cl)cc1` (stereo not drawn): the results for the Potency in assay [20] and in assay [19] were greater than 92 µM and 50.1 µM (active), respectively. Further, the compound was classed as inactive in [1], in [2], in assay [3], in [5], in assay [8] and in assay [9]. Also, the result in assay [11] was inactive. Further, the Potency entry in [6], in [7], in [10], in assay [12], in assay [13] and in assay [14] was “inactive” in each case. Moreover, the Potency result in assay [15], in [16] and in assay [17] was “inactive” throughout. Also, in assay [18], the max response is 3.12%.

On to `[C-]1=CC=CC1.[C-]1=CC=CC1.[Cl-].[Cl-].[Ti+4]`, for which the compound was classed as inactive in assay [1], in assay [2], in [3], in assay [5] and in [8]. For the same compound, the caspase-3 activation in assay [4] was 3.8%. Moreover, the Potency result in assay [6], in assay [10], in assay [17] and in assay [19] was “inactive” each time. Further, in [18], the max response is 0.688%.

`BrCC(Br)(Br)Br`: the Potency is greater than 92 µM in assay [20], 20 µM (active) in assay [12] and 15.8 µM (active) in [14]. The compound was called inactive in assay [1], in [3], in assay [5], in assay [8], in assay [9] and in [11]. Besides, the caspase-3 activation in assay [4] is 7.98%. Also, the Potency result in assay [6], in assay [10], in [15], in [16], in assay [17] and in assay [19] was “inactive” in each case. Also, the max response in assay [18] is -5.78%.

On to `c1ccc2c(c1)ccc1cc3c(ccc4ccccc43)cc12`, for which the Potency in assay [17] was 44.7 µM (active).
